HSP90 inh: blocks HSP90-mediated luciferase refolding in reticulocyte lysate. AID 1789. Rabbit reticulocyte lysate, luciferase refolding luminescence, 3 h. 0.91% of 290,000 active. inhibition, % at 5.6 µM;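 active = inhibition above the screen-wide mean plus 3 SD, computed separately per campaign, cut at about 16% in these data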;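 also: 0% = DMSO wells and 100% = 60 µM geldanamycin wells; inhibitors lower the luminescence because luciferase stays unfolded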
SENP8 block-1: blocks the human protease SENP8; 1.2% of 330,000 active; inhibition, % at 10 µM; Q96LD8; AID 2540; purified SENP8, Z-RLRGG-aminoluciferin cleavage, luminescence; in the data active = inhibition above about 50%
Target sequence (Q96LD8 whole entry, looked up): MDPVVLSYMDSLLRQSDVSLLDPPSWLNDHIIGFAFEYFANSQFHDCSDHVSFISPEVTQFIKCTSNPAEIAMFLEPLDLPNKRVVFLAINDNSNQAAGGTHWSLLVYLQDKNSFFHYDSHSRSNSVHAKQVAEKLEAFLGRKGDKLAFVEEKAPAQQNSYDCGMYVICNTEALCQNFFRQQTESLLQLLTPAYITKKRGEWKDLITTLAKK
SENP7 block: inhibitors of human SENP7 protease; inhibition, % at 5 µM; recombinant SENP7, Z-RLRGG-aminoluciferin luminescence, 40 min; 1.5% of 330,000 active; AID 434973; Q9BQF6;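 active = inhibition above about 50% at the single test dose, limit read from the data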;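 also: plate controls were DMSO with enzyme for no effect and no enzyme buffer wells for full effect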
Target sequence (Q9BQF6 706-1050 limits assumed): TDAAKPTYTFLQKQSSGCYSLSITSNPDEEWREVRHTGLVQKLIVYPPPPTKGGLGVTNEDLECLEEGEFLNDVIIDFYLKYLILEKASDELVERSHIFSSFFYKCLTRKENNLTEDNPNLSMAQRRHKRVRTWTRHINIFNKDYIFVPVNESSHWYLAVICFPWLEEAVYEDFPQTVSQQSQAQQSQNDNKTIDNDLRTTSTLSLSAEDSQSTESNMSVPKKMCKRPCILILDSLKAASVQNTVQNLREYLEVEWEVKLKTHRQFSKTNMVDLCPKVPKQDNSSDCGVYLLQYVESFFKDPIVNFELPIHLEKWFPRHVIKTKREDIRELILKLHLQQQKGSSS
SENP8 block-2: inhibitors of human SENP8 protease | Q96LD8 | recombinant SENP8, Nedd8 substrate fluorescence | inhibition, % at 20 µM | 0.64% of 360,000 active | AID 602440; in the data active = inhibition mostly above about 40%, no sharp cut-off; inactive = mostly below about 27%
SENP6 inh: SENP6 protease inhibition; Q9GZR1; AID 2599; 1.8% of 330,000 active; inhibition, % at 10 µM; Recombinant SENP6 catalytic domain, aminoluciferin luminescence;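 active = inhibition above about 50% at the single tested dose, limit read from the data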;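 also: plate controls were DMSO wells with enzyme for no effect and DMSO wells lacking enzyme for full effect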
Active calls of the source: *; . = no result given. An excerpt weighted towards active compounds, which were near 2.8% of everything screened.

SMILES | HSP90 inh | SENP8 block-1 | SENP7 block | SENP8 block-2 | SENP6 inh
Cc1nn(-c2ccccc2)c2c1C(c1ccccc1)C(C#N)=C(N)O2 (stereo unspecified) | 6 | 4 | 52* | 2 | 46
Nc1nn2c(-c3ccccc3)cc(=O)[nH]c2c1N=Nc1ccc(O)cc1 | -2 | -2 | 7 | 63* | 12
COC(=O)c1ccc(C2Nc3cccc4cccc(c34)N2)cc1 | 4 | 2 | 12 | 54* | 27
Cc1ccc2cc(NC(=O)c3cccc(F)c3)ccc2n1 | 5 | 31 | 40 | 25 | 58*
NCCc1c(C(=O)O)[nH]c2ccc([N+](=O)[O-])cc12 | 5 | 1 | -1 | 23 | -10
COc1ccc(-c2cc3nc[nH]c(=O)c3s2)cc1 | 6 | 28 | 46 | -335 | -11
Cn1ncc(Cl)c1C(=O)Nc1nc2ccc(Cl)cc2s1 | -4 | -5 | 98* | -56 | 98*
CCCN1C(=O)/C(=C/C=C2\N(CC)c3ccccc3C2(C)C)SC1=S | 1 | 7 | 5 | 44* | 5
c1ccc2c(c1)COc1c3ncccc3nn1-2 | . | . | . | -241 | .
CCCOc1ncnc2c1[nH]c1ccc(OC)cc12 | 3 | 63* | 81* | -396 | 77*
COc1ccc(C(=O)C(/C=N/O)=N/Nc2ccc(F)cc2)cc1 | -1 | -3 | -8 | 13 | -1
Cc1cc(C)c2nc(NNC(=O)c3ccc(S(=O)(=O)N4CCc5ccccc5C4)cc3)sc2c1 | 5 | 5 | 4 | -2 | 4
Cc1ccnc(NC(=O)CC(c2ccccc2)c2ccccc2)n1 | 1 | -3 | -7 | 1 | -13
Oc1cccc2ccc(/C=C/c3cccs3)nc12 | 0 | 88* | 95* | -54 | 96*
Nc1nc(-c2ccccc2)c(N=Nc2ccccc2Cl)s1 | -3 | -7 | -5 | 66* | -11
CCCCOc1ncnc2c1[nH]c1ccc(C)cc12 | 5 | -5 | 51* | -364 | 16
COc1cccc(N2CCN(c3nc(C)cc(=O)[nH]3)CC2)c1 | -2 | 7 | -4 | 15 | 9
Oc1ccc(C=NNc2ccccn2)c(O)c1 | . | . | . | -3 | .
CN(C)c1ccc(N=Nc2ccccc2C(=O)OCC(=O)NCC2CCCCC2)cc1 | 6 | -3 | -4 | 50* | 20
Cc1ccccc1/C=N/NC(=O)c1sccc1C | 3 | 95* | 99* | 3 | 96*
N#Cc1cc2c(nc1SCc1nc3ccccc3[nH]1)CCC2 | 15 | 54* | 12 | . | 81*
Cc1nc(NC(=O)c2ccc(Cl)cc2)sc1-c1csc(Nc2cccc(F)c2)n1 | 69* | . | . | . | .
COc1ccc(C(C)=O)c(OCC(=O)NCCC2=CCCCC2)c1 | . | . | . | 16 | .
CCN(CC)c1ccc(/C=c2\sc3nnc(-c4ccccc4Cl)n3c2=O)cc1 | 1 | 7 | 3 | 61* | 2
S=C1Cc2ccccc2N1 | 5 | . | . | 45* | .
SMILES | HSP90 inh | SENP8 block-1 | SENP7 block | SENP8 block-2 | SENP6 inh
Cc1nn(-c2ccccc2)c(N2CCCC2)c1/C=N/Nc1ccc(S(N)(=O)=O)cc1[N+](=O)[O-] | 3 | 1 | -6 | 48* | -23
COc1ccc(-c2csc(C)n2)cc1 | 3 | -11 | 19 | 16 | -34
c1cncc(-c2nnc(-c3ccco3)o2)c1 | -3 | 1 | 3 | -129 | -8
Cc1cc(C(=O)Nc2nc3c(C)cccc3s2)c(C)o1 | -2 | -5 | 25 | 15 | 2
N/C(=N\N=C\c1ccc(O)c(O)c1)c1nonc1N | 3 | 96* | 99* | 15 | 99*
CCNC(=S)SCCOc1ccccc1C | 4 | -10 | -3 | 10 | 0
CN(C)c1ccc(C=c2c3cc([N+](=O)[O-])ccc3n3c2cc(-c2ccccc2)[n+]3C)cc1 | . | . | . | 51* | .
COc1ccc(Nc2nc(N)nc(CSc3nncn3C)n2)cc1 | -3 | 3 | 5 | 11 | 7
O=C(NC1CCCCC1)NC1CCN(C(=S)NCc2ccco2)CC1 | -2 | 9 | 8 | 13 | -38
COc1ccccc1CNC(=O)C(NC(=O)C1CCCCC1)C(C)C (stereo unspecified) | . | -8 | 0 | 35 | -17
C/C(=N/NC(=O)c1ccc(Br)o1)c1cccs1 | -4 | 10 | 30 | -4 | 29
Cc1cccc(-c2cc3c(N=O)c4ccccc4c-3n[nH]2)c1 | 2 | 10 | 99* | 4 | 96*
O=C(Nc1ccc([N+](=O)[O-])cc1Cl)c1cc(Cl)ccc1O | . | 98* | 100* | 12 | 99*
CCOC(=O)c1cc2c(=Cc3ccc(N(C)C)cc3)c3ccccc3n2[n+]1C | . | . | . | 91* | .
Cc1occc1C(=O)N=Nc1c(O)n(C)c2ccccc12 | -1 | 47 | 75* | 25 | 73*
COCC(C)NS(=O)(=O)c1ccc(C(=O)NCCCn2ccc3ccccc32)cc1 (stereo unspecified) | -1 | -6 | 1 | 10 | -14
O=C(NCc1ccccc1)C(c1cc2ccccc2o1)n1c(=O)c(-c2ccccc2)nc2ccccc21 (stereo unspecified) | . | . | . | -352 | .
Cc1c(C(=O)N2CCCCC2)sc(NC(=O)C2CC2)c1C#N | -3 | 1 | 2 | 9 | 0
COC1CCCN(C(=O)c2cccc(OC3CCN(S(=O)(=O)N(C)C)CC3)c2)C1 (stereo unspecified) | -9 | 3 | -1 | 5 | -17
O=[N+]([O-])c1ccc(/C=N/n2c(CO)nc3ccccc32)s1 | 3 | 5 | 28 | 53* | 27
COc1ccc(C2CC(=O)c3cnc(N4CCc5ccccc54)nc3C2)cc1OC (stereo unspecified) | 5 | -4 | 11 | . | -9
Cc1oc2c(c1C(=O)c1ccc(Cl)cc1)C(=O)C(=O)c1ccccc1-2 | -1 | . | . | 113* | .
CC(C)NC[C@@H](O)c1ccc(O)c(O)c1 | 2 | 3 | 6 | 44* | 7
COc1ccc(Cc2c3cc(OC)c(OC)cc3cc[n+]2C)cc1OC | . | 14 | -6 | 60* | 20
O=C(N/N=C/c1cccs1)c1cncc(Br)c1 | 0 | -10 | -4 | 9 | -6
SMILES | HSP90 inh | SENP8 block-1 | SENP7 block | SENP8 block-2 | SENP6 inh
CN1CCN(c2ccc(NC(=O)c3ccc(Br)o3)cc2)CC1 | -3 | 33 | 47 | 5 | 57*
c1ccc2c(c1)nc(Nc1ccc3c(c1)OCO3)c1nnnn12 | -5 | 12 | 4 | 1 | -1
CCCCCNc1nc(-c2ccccc2)cs1 | 5 | 32 | 10 | . | 64*
OCc1cc(Br)ccc1OCc1nc2ccccc2s1 | 4 | -7 | 15 | -7 | 17
O=C1C(N2CCOCC2)=C(n2nnc3ccccc32)C(=O)c2ccccc21 | 41* | 74* | 35 | 76* | 76*
CCc1ccc(C(=O)COC(=O)c2cccs2)cc1 | -2 | 91* | 97* | 24 | 4
O=[N+]([O-])c1cccc(-c2ccc(C(=S)N3CCN(c4ccccc4)CC3)o2)c1 | 0 | -4 | -5 | 32* | -5

Screening data deposited in PubChem by several laboratories.
